# According to PubChem BioAssay (NCATS):
# Where “and” joins values, the source holds several entries; their conditions need not be identical. Identical values can stand only once. Records with an inconclusive call do not appear. Calls of active or inactive are those of the source. Unless noted, the call rests on the fitted dose curve.
# Key:
# [1] = target: Vitamin D3 receptor (Homo sapiens) (UniProt P11473); assay: qHTS assay for small molecule antagonists of vitamin D receptor signaling (AID 588541);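 further: receptor activated by calcitriol during compound treatment; series mostly up to about 77 µM; on the % scale 0 is the no-effect control and ±100 the full control effect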
# In short: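 Antagonist-mode beta-lactamase reporter assay: HEK293T VDR-UAS-bla cells were exposed to titrated compound alongside 1-alpha,25-dihydroxyvitamin D3 at 3 nM final for 16 h. Values were normalized to the 50 nM agonist control and DMSO basal, with IC50 and efficacy from Hill equation fits.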
# [2] = target: Vitamin D3 receptor (Homo sapiens) (UniProt P11473); assay: qHTS assay for small molecule agonists of vitamin D receptor signaling (AID 588543);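 further: 0% = DMSO basal and 100% = reference agonist control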
# In short: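 β-lactamase reporter, VDR-UAS-bla HEK293T, agonist mode. Cells plated 5 h at 37 °C, compound titration 16 h at 37 °C, CCF4 dye 2 h RT, ratio 460/530 nm. Hill fit → EC50, efficacy vs 50 nM 1α,25-(OH)2D3.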
# [3] = qHTS assay for small molecule agonists of retinoid X receptor alpha signaling (AID 588544); conditions: HEK293T RXRa-UAS-bla, beta-lactamase reporter, 18 h; 530 nm emission
# [4] = target: Retinoic acid receptor RXR-alpha (Homo sapiens) (UniProt P19793); assay: as above
# [5] = target: Thyroid hormone receptor beta (Homo sapiens) (UniProt P10828); assay: qHTS assay for small molecule agonists of thyroid hormone receptor beta signaling (AID 588545)
# In short: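 Agonist activity was read as beta-lactamase CCF4 fluorescence (405 ex, 460/530 em), scaled between DMSO (0%) and 10 nM T3 (100%), then Hill-fitted for EC50 and efficacy. HEK 293 TR-UAS-bla cells in 2% charcoal/dextran FBS medium were exposed 18 h at 37 C.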
# [6] = qHTS assay for small molecule antagonists of retinoid X receptor alpha signaling (AID 588546; active means well fitted inhibition curve with a large enough effect in the signal ratio, with a control signal flat, not every such curve was filed as active; the % refers to the signal ratio;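 further: cells stimulated with 9-cis-retinoic acid as agonist; on the % scale 0 is the no-effect control and ±100 the full control effect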); conditions: HEK293T RXRa-UAS-bla, beta-lactamase ratio, antagonist mode; measured here: W530 green channel, cytotoxicity proxy
# In short: (§1)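 Beta-lactamase reporter inhibition, read as CCF4 fluorescence ratio (ex 405, em 460/530 nm) after 2 h at RT. HEK293T UAS-bla cells, 2500/well, were stimulated with 9-cis-RA at 500 or 100 nM final alongside test compound for 18 h at 37 C.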
# [7] = target: Retinoic acid receptor RXR-alpha (Homo sapiens) (UniProt P19793); assay: as above; conditions: HEK293T RXRa-UAS-bla, beta-lactamase ratio, antagonist mode
# In short: as §1
# [8] = target: Thyroid hormone receptor beta (Homo sapiens) (UniProt P10828); assay: qHTS assay for small molecule antagonists of thyroid hormone receptor beta signaling (AID 588547; active means well fitted inhibition curve with a large enough effect in the signal ratio, with a control signal flat, not every such curve was filed as active; the % refers to the signal ratio;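 further: cells stimulated with 0.4 nM T3 agonist during compound exposure; series mostly up to about 77 µM; on the % scale 0 is the no-effect control and ±100 the full control effect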); conditions: TR-UAS-bla HEK293, beta-lactamase ratio, antagonist mode, 18 h
# In short: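 Inhibition of T3-driven (0.4nM final) beta-lactamase reporter activity was measured over 0.59 nM to 92 uM compound after 18 h at 37 C. The cells were GripTite HEK293 TR-UAS-bla in charcoal/dextran-stripped serum, with CCF4 ratio read-out and IC50 from Hill fits.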
# Sequence of Vitamin D3 receptor (Homo sapiens) (P11473 whole entry, looked up): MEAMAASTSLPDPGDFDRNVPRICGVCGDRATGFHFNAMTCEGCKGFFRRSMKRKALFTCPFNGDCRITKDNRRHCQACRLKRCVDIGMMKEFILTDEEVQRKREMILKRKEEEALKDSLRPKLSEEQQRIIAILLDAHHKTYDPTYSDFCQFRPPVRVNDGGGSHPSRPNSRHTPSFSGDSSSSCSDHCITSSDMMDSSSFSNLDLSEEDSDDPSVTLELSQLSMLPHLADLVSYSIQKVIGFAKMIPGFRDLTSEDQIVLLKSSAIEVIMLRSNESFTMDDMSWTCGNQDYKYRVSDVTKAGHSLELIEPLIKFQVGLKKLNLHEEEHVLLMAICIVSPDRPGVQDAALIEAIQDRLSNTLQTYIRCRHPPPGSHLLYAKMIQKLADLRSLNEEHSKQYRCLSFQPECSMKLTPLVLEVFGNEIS
# Sequence of Thyroid hormone receptor beta (Homo sapiens) (P10828 whole entry, looked up): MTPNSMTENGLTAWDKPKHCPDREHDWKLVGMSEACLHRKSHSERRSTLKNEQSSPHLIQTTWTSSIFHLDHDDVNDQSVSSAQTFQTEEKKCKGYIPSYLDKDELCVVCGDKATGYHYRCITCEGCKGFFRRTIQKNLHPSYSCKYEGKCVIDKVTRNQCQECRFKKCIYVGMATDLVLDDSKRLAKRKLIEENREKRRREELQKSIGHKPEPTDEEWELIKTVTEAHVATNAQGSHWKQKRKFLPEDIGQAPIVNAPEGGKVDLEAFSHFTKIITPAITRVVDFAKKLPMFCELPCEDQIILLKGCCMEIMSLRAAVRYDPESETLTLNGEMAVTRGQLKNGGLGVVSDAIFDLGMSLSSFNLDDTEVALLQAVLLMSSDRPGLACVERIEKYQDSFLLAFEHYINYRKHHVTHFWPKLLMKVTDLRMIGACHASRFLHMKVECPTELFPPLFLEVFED
# Sequence of Retinoic acid receptor RXR-alpha (Homo sapiens) (P19793 whole entry, looked up): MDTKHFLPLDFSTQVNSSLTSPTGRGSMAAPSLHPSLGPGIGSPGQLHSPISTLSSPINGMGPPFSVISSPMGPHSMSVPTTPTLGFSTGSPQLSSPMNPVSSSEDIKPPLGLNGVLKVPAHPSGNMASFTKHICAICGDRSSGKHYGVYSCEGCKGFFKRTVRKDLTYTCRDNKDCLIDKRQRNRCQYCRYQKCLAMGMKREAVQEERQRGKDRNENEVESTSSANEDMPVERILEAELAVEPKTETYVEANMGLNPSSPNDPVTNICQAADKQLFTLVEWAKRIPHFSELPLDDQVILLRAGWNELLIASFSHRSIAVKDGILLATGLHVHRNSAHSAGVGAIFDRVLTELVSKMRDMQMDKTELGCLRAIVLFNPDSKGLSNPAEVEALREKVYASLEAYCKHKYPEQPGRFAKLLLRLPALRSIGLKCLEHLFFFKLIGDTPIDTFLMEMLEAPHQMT
smiles,measurement,setting,value
C[C@@H]1C[C@H]2[C@@H]3CCC4=CC(=O)C=C[C@]4(C)[C@@]3(F)[C@@H](O)C[C@]2(C)[C@@]1(O)C(=O)CO,outcome,[1],inactive
same,outcome,[2],inactive
same,max response,[3],10.8% and 0.324%
same,outcome,[4],inactive
same,outcome,[5],inactive
same,max response,[6],18.8% and -5.96%
same,max response,[7],-0.0279% (inactive) and -1.12% (inactive)
same,activity change % (negative = inhibition),[8],1.08% (inactive) and 5.56% (inactive)
